Assay outcomes (PubChem)
ST2 IL33 inh – inhibitors of human ST2 (IL1RL1) binding to IL-33, primary screen, biochemical, AlphaLISA; Interleukin-1 receptor-like 1 (Homo sapiens), Q01638; AlphaLISA ST2-Fc/biotin-IL-33 interaction, 1 h; inhibition, % for hits at 17 µM; 78,000 tested, 2.3% active; AID 1259354, 2018; in the data active = inhibition above about 30%
Target sequence (Q01638 whole entry, looked up): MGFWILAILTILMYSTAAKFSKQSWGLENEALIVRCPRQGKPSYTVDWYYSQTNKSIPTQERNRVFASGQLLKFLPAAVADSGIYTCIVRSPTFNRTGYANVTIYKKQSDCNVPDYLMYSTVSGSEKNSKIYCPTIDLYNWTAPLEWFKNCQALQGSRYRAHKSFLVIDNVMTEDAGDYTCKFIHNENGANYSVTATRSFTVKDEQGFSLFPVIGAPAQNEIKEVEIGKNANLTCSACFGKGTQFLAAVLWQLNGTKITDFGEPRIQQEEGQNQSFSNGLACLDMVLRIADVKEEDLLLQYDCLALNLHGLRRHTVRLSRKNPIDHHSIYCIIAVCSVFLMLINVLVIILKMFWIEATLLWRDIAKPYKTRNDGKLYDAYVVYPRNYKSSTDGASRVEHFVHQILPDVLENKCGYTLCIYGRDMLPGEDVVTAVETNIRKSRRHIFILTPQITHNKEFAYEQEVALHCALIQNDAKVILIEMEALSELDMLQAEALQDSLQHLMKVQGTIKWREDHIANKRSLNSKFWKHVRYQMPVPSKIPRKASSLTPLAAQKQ
An asterisk follows results filed as active. The sample as a whole holds a higher share of hits than the screen did.

How did COc1ccccc1OC1CCN(Cc2cn[nH]c2-c2ccc(C)c(C)c2)CC1 do in these assays?
ST2 IL33 inh: inactive

How did CCC1=NOC(Cn2cnc(-c3ccccc3)c2-c2ccco2)C1 (stereo not drawn) do in these assays?
ST2 IL33 inh: inactive

How did CCOC(=O)c1cc2c(ccc3oc4c(c32)CCCC4)oc1=O do in these assays?
ST2 IL33 inh: inactive

How did Nc1nnc(-c2ccccc2)o1 do in these assays?
ST2 IL33 inh: inactive

Results for CCCCNC(=O)c1sc2ccccc2c1Cl ?
ST2 IL33 inh: inactive

How did COC(=O)c1ccc(Oc2ncnc3sc4c(c23)CCCC4)cc1 do in these assays?
ST2 IL33 inh: inactive

Results for CCCCN(CC)S(=O)(=O)c1ccc(NC(C)=O)cc1 ?
ST2 IL33 inh: inactive

Results for CCc1ccc(N2N=C(C)/C(=C/c3ccc(N(C)C)cc3)C2=O)cc1 ?
ST2 IL33 inh: 42.0%*

Results for COc1ccccc1C1C(C#N)=C(N)Oc2n[nH]c(C(C)(C)C)c21 (stereo not drawn) ?
ST2 IL33 inh: inactive

What do the screens show for `CCOC(=O)c1sc(-c2ccccc2)c(C#N)c1C`?
ST2 IL33 inh: inactive

What do the screens show for `O=C(Nc1c(-c2ccc(F)cc2)nc2ccccn12)c1cccc(Cl)c1`?
ST2 IL33 inh: inactive

How did Cc1ccc(NC(=O)c2cc3ccccc3o2)c([N+](=O)[O-])c1 do in these assays?
ST2 IL33 inh: inactive

What do the screens show for `COCc1ccc(C(=O)N2CCCC3(C2)C(=O)Nc2ccccc23)o1` (stereo not drawn)?
ST2 IL33 inh: inactive

How did COc1ccc(/C=C2/C=C(c3ccc(C)cc3)OC2=O)cc1OC do in these assays?
ST2 IL33 inh: 32.0%*

Results for COC(=O)c1c(C)nc2n(Cc3ccc(Cl)cc3)c3ccccc3n12 ?
ST2 IL33 inh: inactive

How did Cc1ncc(CN2CCOC(CCCc3ccccc3)C2)n1C (stereo not drawn) do in these assays?
ST2 IL33 inh: inactive

Results for Cc1noc2ncnc(N3CCC(N4CCCC(C(=O)N5CCCC5)C4)CC3)c12 (stereo not drawn) ?
ST2 IL33 inh: inactive

Results for CC(=O)c1ccc(NC(=O)c2ccc3nc(-c4ccco4)c(-c4ccco4)nc3c2)cc1 ?
ST2 IL33 inh: 40.0%*

How did COc1ccccc1-c1noc(CCC(=O)N2CCCC2C(F)(F)F)n1 (stereo not drawn) do in these assays?
ST2 IL33 inh: inactive

How did CCOc1ccc(-c2nnc3cccc(Cl)n23)cc1OC do in these assays?
ST2 IL33 inh: 41.0%*

Results for CCn1c(C(=O)O)c(CC(=O)Nc2ccc3c(c2)OCCO3)c2ccccc21 ?
ST2 IL33 inh: inactive

Results for Cn1cc(CC(=O)NCC2CCCO2)c2ccccc21 (stereo not drawn) ?
ST2 IL33 inh: inactive

How did N#C/C(=C\c1ccc(Cl)cc1)c1nc(C2CC2)cs1 do in these assays?
ST2 IL33 inh: 66.0%*

What do the screens show for `COC(=O)c1ccc(C(=O)Nc2nc3ccc4nc(C)sc4c3s2)cc1`?
ST2 IL33 inh: 30.0%*

What do the screens show for `Nc1[nH]nc2nc(N3CCCCC3)nc(-c3ccccc3)c12`?
ST2 IL33 inh: inactive

Results for O=C(CSc1c[nH]c2ccccc12)Nc1nc2ccccc2s1 ?
ST2 IL33 inh: inactive

What do the screens show for `COc1ccc(NC(=O)c2ccccc2Sc2ccc([N+](=O)[O-])cc2)cc1`?
ST2 IL33 inh: inactive

What do the screens show for `N#C/C(=C\c1cccc(F)c1)c1nc2ccccc2[nH]1`?
ST2 IL33 inh: inactive

What do the screens show for `CCOc1ccc(NC(=O)C(c2ccccc2)c2ccccc2)cc1`?
ST2 IL33 inh: inactive

Results for COc1cc(Cl)cc(C(=O)N2CC[C@@H](N)[C@@H](OC)C2)c1 ?
ST2 IL33 inh: inactive

Results for CCc1ccccc1NC(=O)COc1ccccc1 ?
ST2 IL33 inh: inactive

How did COc1cccc(C2C=C(Nc3ccc(C)cc3)C(=O)N2c2ccc(C)cc2)c1 (stereo not drawn) do in these assays?
ST2 IL33 inh: inactive

Results for COc1c(Sc2ccc([N+](=O)[O-])cc2)c(C)nn1-c1ccccc1 ?
ST2 IL33 inh: 30.0%*

How did COc1ccc(/C=C2/C(=O)N(c3ccc(Cl)c(Cl)c3)N=C2C)cc1OC do in these assays?
ST2 IL33 inh: 65.0%*

How did COc1ccccc1CN1CCCCCC1 do in these assays?
ST2 IL33 inh: inactive

How did CN(Cc1ccccc1)C(=O)Cn1c2ccccc2c(=O)c2ccccc21 do in these assays?
ST2 IL33 inh: inactive

How did CCOc1ccccc1OCCOc1ccccc1C=O do in these assays?
ST2 IL33 inh: inactive

Results for COc1ccc(N=C2SCC(=O)N2c2ccc(OC)cc2)cc1 ?
ST2 IL33 inh: inactive

What do the screens show for `COc1ccc(C[C@H](NC(=O)C2=C[C@@H](NC(=O)c3ccc(C)cc3)[C@@H](O)[C@H](O)C2)C(N)=O)cc1`?
ST2 IL33 inh: inactive

What do the screens show for `O=C(NCc1ccccc1)c1ccccc1-c1nc2ccccc2[nH]1`?
ST2 IL33 inh: inactive

How did Cc1ccc(S(=O)(=O)c2ccc(-c3ccc([N+](=O)[O-])cc3)cc2)cc1 do in these assays?
ST2 IL33 inh: 31.0%*

How did Cn1c(=O)n(C)c2cc(CNC(=O)Cc3c[nH]c4ccccc34)ccc21 do in these assays?
ST2 IL33 inh: 30.0%*

What do the screens show for `COc1ccc(Cl)cc1/C=C1\C(=O)N(c2cccc(C(=O)O)c2)N=C1C`?
ST2 IL33 inh: inactive

Results for O=C(NC[C@H]1O[C@@H](CO)[C@@H](O)[C@H]1N1CCN(c2ccc(F)cc2)CC1)c1ccc(F)c(Cl)c1 ?
ST2 IL33 inh: 34.0%*

How did COc1cc(NS(=O)(=O)c2ccc(NC(=O)c3ccccc3C)cc2)nc(OC)n1 do in these assays?
ST2 IL33 inh: inactive

How did O=[N+]([O-])c1ccccc1S(=O)(=O)NCc1cccnc1 do in these assays?
ST2 IL33 inh: inactive

How did Cc1ccc(S(=O)(=O)N=C(Nc2ccccn2)c2ccccc2)cc1 do in these assays?
ST2 IL33 inh: inactive

How did COc1ccc(-n2ncc3c(Nc4ccc(C)cc4)ncnc32)cc1 do in these assays?
ST2 IL33 inh: inactive

What do the screens show for `Cc1nn(-c2ccccc2)c2sc(C(=O)NCCCO)cc12`?
ST2 IL33 inh: inactive

Results for CSc1ccccc1C(=O)Nc1ccc(S(=O)(=O)N2CCOCC2)cc1 ?
ST2 IL33 inh: inactive

Results for Cc1ccc(C(=O)CN2C3=NCCCN3c3ccccc32)cc1 ?
ST2 IL33 inh: inactive

What do the screens show for `CC(=O)N1c2ccccc2C(=O)OC1c1cccnc1` (stereo not drawn)?
ST2 IL33 inh: inactive

Results for Cc1ccccc1-c1nc2cc(N=Cc3cc([N+](=O)[O-])c(O)c([N+](=O)[O-])c3O)ccc2o1 ?
ST2 IL33 inh: inactive

What do the screens show for `O=C1CCC(=O)N(O)CCCCCNC(=O)CCC(=O)N(O)CCOCCNC(=O)CCC(=O)N(O)CCCCCN1`?
ST2 IL33 inh: inactive

What do the screens show for `O=C(CN(c1ccccc1)S(=O)(=O)c1ccccc1[N+](=O)[O-])N[C@H]1C[C@@H]2CC[C@H]1C2`?
ST2 IL33 inh: inactive

What do the screens show for `CC(C)Cn1cc(C(=O)NCCN(C)Cc2ccccc2)c2c3ccccc3n(C)c2c1=O`?
ST2 IL33 inh: inactive

What do the screens show for `CCCc1nc(C)cc(-c2cc(N)nc3[nH]ccc23)n1`?
ST2 IL33 inh: inactive

How did O=C(Nc1nnc(CCS(=O)(=O)c2ccc(Cl)cc2)s1)c1ccc([N+](=O)[O-])cc1 do in these assays?
ST2 IL33 inh: inactive
